“And” between values parts separate entries of the source, which are not always exact repeats. Equal values may be shown once. Inconclusive results are not listed. The source made the active and inactive calls. Unless noted, the call rests on the fitted dose curve; in most records, active means well fitted curve in the direction sought with a large enough effect; inconclusive means small, poorly fitted or top-dose-only effect, or another doubt; inactive means no such curve, though single readings can be large; an effect the other way counts as inactive or inconclusive.
Experiments:
[1] = qHTS assay for small molecule disruptors of the mitochondrial membrane potential - 1 hr assay (AID 651754; calls by dose curve; further: nearly all actives have a fitted effect of over 35% in size; further: potency means the concentration at half of the fitted maximal effect)
Summary of the method: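 In this qHTS format, a 1 hr compound treatment of HepG2 cells precedes Mito-MPS staining, and membrane potential is judged from aggregate (red) against monomer (green) fluorescence intensity.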

[2] = qHTS assay for small molecule disruptors of the mitochondrial membrane potential - 5 hr assay (AID 651755; calls by dose curve; further: nearly all actives have a fitted effect of over 40% in size; further: potency means the concentration at half of the fitted maximal effect)
Summary of the method: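 Seed HepG2 overnight, add compound, incubate 5 hr at 37C and 5% CO2, stain 30 min with Mito-MPS, then measure monomer (490/535 nm) and aggregate (540/590 nm) fluorescence.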

[3] = qHTS assay for environmental chemicals that activate the Aryl hydrocarbon Receptor (AhR) signaling pathway (AID 651777); conditions: 1A2-DRE human hepatoma cells, luciferase, 24 h; hits give high values; further: % of control where 0% means no effect; nearly all actives have a fitted effect of over 15% in size
Summary of the method: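 Luminescence (One-Glo, 30 min, room temperature) reports AhR-driven luciferase in stably transfected human hepatoma cells bearing DRE and CYP1A2 promoter. Cells (1,200/well) were treated with compound for 24 hr at 37 C in qHTS format.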

[4] = biological target: Tumor necrosis factor (Homo sapiens) (UniProt P01375); assay: qHTS assay to identify small molecules that stimulate Tumor Necrosis Factor-alpha (TNF-alpha) secretion (AID 651757; active means well fitted curve in the direction sought with a large enough effect in the signal ratio; the % refers to the signal ratio; further: 0% is about no effect)
Summary of the method: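 Using 3000 THP-1 cells per well, compounds and controls were applied for 17 hrs at 37 C. Detection followed with two labeled anti-TNF-alpha antibodies (cryptate donor, XL665 acceptor) for 3 hr at room temperature, measured by TR-FRET.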

[5] = S16 Schwann cell PMP22 intronic element firefly luciferase assay (AID 624032); further: nearly all actives have a fitted effect of over 30% in size; further: potency means the concentration at half of the fitted maximal effect
Summary of the method: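 Rat S16 Schwann cells stably carrying a PMP22 intronic element-driven Fluc reporter were seeded overnight, then exposed to compounds for 24 h at 37 °C. Luminescence was normalized to PTC124 (positive control) and DMSO (0% activity).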

[6] = qHTS assay for small molecule activators of the nuclear factor-kappa B (NF-kB) signaling pathway (AID 651749; active means well fitted activation curve with a large enough effect in the signal ratio; the % refers to the signal ratio; further: series mostly up to about 77 µM; % of control where 0% means no effect); conditions: NF-kB-bla ME-180 cells, beta-lactamase FRET ratio, 16 h; hits give high values
Summary of the method: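 Beta-lactamase reporter expression, controlled by NF-kB response elements in ME-180 cells, was quantified fluorometrically via FRET disruption; cells at 2,000/well had been incubated with 23 nL test compound for 16 hr.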

[7] = qHTS assay for small molecule agonists of the antioxidant response element (ARE) signaling pathway (AID 651741; active means well fitted activation curve with a large enough effect in the signal ratio; the % refers to the signal ratio; further: potency means the concentration at half of the fitted maximal effect; on activation: % of control where 0% means no effect)
Summary of the method: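 Beta-lactamase reporter expression driven by the antioxidant response element in HepG2 cells was detected by fluorescence with LiveBLAzer B/G FRET substrate (2 h, room temperature) following 16 h compound treatment at 37 C.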

[8] = qHTS assay for small molecule activators of the p53 signaling pathway (AID 651743; active means well fitted activation curve with a large enough effect in the signal ratio, not every such curve was filed as active; the % refers to the signal ratio; further: series mostly up to about 92 µM; % of control where 0% means no effect); conditions: HCT-116 p53RE-bla, beta-lactamase FRET ratio, 16 h; hits give high values
Summary of the method: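 Here HCT-116 cells with an integrated p53-responsive beta-lactamase gene were incubated with compounds (16 hours, 37 C) after a 5-hour plating period; beta-lactamase activity was detected as fluorescence intensity via B/G FRET substrate.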

[9] = qHTS assay to identify small molecules that stimulate interleukin-8 (IL-8) secretion (AID 651758; active means well fitted activation curve with a large enough effect in the signal ratio; the % refers to the signal ratio; further: 0% is about no effect)
Summary of the method: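 Quantitative HTS in THP-1 monocytic cells at 2000 cells per well, with 16 hrs compound incubation at 37 C. IL-8 in the medium was then quantified by HTRF immunoassay, read after 1-3 hrs at room temperature.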

[10] = S16 Schwann cell PMP22 intronic element beta-lactamase assay (AID 624044; calls by dose curve;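 further: 0% = DMSO and -100% = potassium clavulanate positive control; nearly all actives have a fitted effect of over 15% in size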)
Summary of the method: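 Beta-lactamase reporter under a PMP22 intronic regulatory element in stable S16 rat Schwann cells; 24 h compound exposure. 460 nm blue signal normalized between DMSO (0%) and potassium clavulanate, with 535 nm FRET tracking viability; curves classed by r2 and response.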

Tumor necrosis factor (Homo sapiens), sequence (P01375 whole entry, looked up): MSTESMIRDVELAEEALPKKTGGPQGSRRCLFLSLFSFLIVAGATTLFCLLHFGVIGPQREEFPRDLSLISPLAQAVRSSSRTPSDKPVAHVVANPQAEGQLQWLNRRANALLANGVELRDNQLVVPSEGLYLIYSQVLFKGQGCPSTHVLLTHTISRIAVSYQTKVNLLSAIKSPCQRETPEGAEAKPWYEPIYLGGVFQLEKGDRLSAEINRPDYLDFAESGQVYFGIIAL

Nc1ccc(S(=O)(=O)c2ccc(N)cc2)cc1
inactive: Potency [1] | Potency [2] | activation [3] -1.52% and 0.0487%

O=C1C(c2[nH]c3ccccc3c2O)=Nc2ccccc21
inactive: outcome [4]

CC(C)=CCC/C(C)=C/CO
inactive: activation [3] -0.426%

CC(=O)Nc1ccccc1
inactive: Potency [5] | activation [6] -0.999% | outcome [4] | activation [3] -1.4%

COc1ccc(O)cc1
inactive: Potency [5] | Potency [7] | activation [8] 1.27% | activation [6] 0.533% | outcome [4] | activation [3] 0.2%

CC(=O)OCC(COC(C)=O)OC(C)=O
inactive: Potency [5] | Potency [7] | activation [6] 0.2% and 0.487% | outcome [4] | outcome [9] | activation [3] 1.18% and -0.878%

CCCCCCCC(=O)OCC(COC(=O)CCCCCCC)OC(=O)CCCCCCC
inactive: Potency [5] | activation [8] -2.91% | outcome [4] | activation [3] -1.98%

CCN(CC)C(=O)c1cccc(C)c1
inactive: outcome [10] | Potency [7] | Potency [2] | outcome [4] | outcome [9] | activation [3] -1.83% and 2%

CC(=O)NS(=O)(=O)c1ccc(N)cc1
inactive: Potency [5] | outcome [10] | activation [8] -3.02% | activation [6] -0.656% | Potency [1] | Potency [2] | outcome [4] | activation [3] -0.967%

COc1cc(O)cc(O)c1
inactive: outcome [10]

Cc1cccc(Nc2ccccc2C(=O)O)c1C
active: Potency [7] 61.1 µM
inactive: Potency [5] | activation [3] 2.22%

CCCC(O)C(CC)CO (centres undefined)
inactive: Potency [5] | Potency [7] | activation [8] 1.06% | activation [6] 0.969% | outcome [4] | outcome [9] | activation [3] 0.804%

Cc1ccc(C(C)C)c(O)c1
inactive: Potency [5] | Potency [7] | activation [8] -1.75% | activation [6] -1.79% | activation [3] 0.149%

CC(=O)Nc1ccc(C(=O)O)cc1
inactive: Potency [5] | activation [8] -0.0847% | activation [6] -1.2% | outcome [4] | activation [3] 0.454%

CCCCCCCCCCCCCCCCCCO
inactive: activation [8] -2.92% | activation [3] 0.518%

O=C(OOC(=O)c1ccccc1)c1ccccc1
inactive: Potency [5] | Potency [7] | activation [8] -0.427% | activation [3] 2.82%

Cc1cc(C)nc(NS(=O)(=O)c2ccc(N)cc2)n1
inactive: Potency [5] | Potency [7] | activation [8] -3.59% and 3.14% | outcome [4] | activation [3] -1.73% and 0.131%

Cc1ccsc1C(=CCCN1CCC[C@@H](C(=O)O)C1)c1sccc1C
inactive: outcome [10]

FC(F)(F)C(Cl)Br (centres undefined)
inactive: Potency [5] | activation [8] -1.4% | outcome [4] | outcome [9] | activation [3] 0.539%

O=C1c2cccc(O)c2C(=O)c2c(O)cccc21
inactive: outcome [10] | activation [8] 3.77% | activation [6] -0.734% | outcome [4] | activation [3] 5.57%
active: Potency [7] 29.8 µM | Potency [1] 4.73 µM | Potency [2] 7.5 µM

NNC(=O)CP(=O)(c1ccccc1)c1ccccc1
inactive: outcome [10]

Cc1cc(O)cc(C)c1Cl
inactive: Potency [5] | outcome [10] | activation [6] -0.418%
active: Potency [7] 10.9 µM

C=CCNC(N)=S
inactive: Potency [5] | Potency [7] | activation [8] -1.91% | activation [6] -0.527% | outcome [4] | outcome [9] | activation [3] 0.627%

COC(=O)c1ccc(O)cc1
active: Potency [7] 19.3 µM
inactive: Potency [5] | activation [6] -2.57% | activation [3] 7.25%

CC(=O)Nc1cccc(O)c1
inactive: Potency [5] | Potency [7] | activation [8] -0.0293% | activation [6] 0.693% | outcome [4] | activation [3] 2.7%

OC[C@@H](O)[C@@H](O)[C@H](O)[C@H](O)CO
inactive: Potency [5] | activation [8] -0.611% | activation [6] -2.19% | activation [3] -0.115%

CCCCOC(=O)c1ccc(N)cc1
inactive: Potency [5] | outcome [10] | activation [8] -1.05% | activation [6] -0.245% | Potency [1] | Potency [2] | outcome [4] | outcome [9] | activation [3] 13%

Cc1c(N(C)C)c(=O)n(-c2ccccc2)n1C
inactive: Potency [5] | outcome [10] | Potency [7] | activation [6] 1.01% and 2.73% | Potency [1] | Potency [2] | outcome [4] | activation [3] -1.03% and 1.07%

Cc1cc(=O)[nH]c(=S)[nH]1
inactive: Potency [5] | activation [8] -1.35% | activation [6] -0.135% | outcome [4] | outcome [9] | activation [3] -0.745%

Cc1c(C(=O)NCCO)[n+](=O)c2ccccc2n1[O-]
inactive: Potency [5] | activation [8] 3.58% | activation [6] -3.75% | activation [3] -0.247%

CC1CC(OC(=O)c2ccccc2O)CC(C)(C)C1 (centres undefined)
inactive: Potency [5] | outcome [10] | activation [8] -6.41% | activation [6] -1.08% | Potency [1] | Potency [2] | outcome [4] | activation [3] 2.34%

CCCCCC(N)=O
active: Potency [5] 14.4 µM
inactive: Potency [7] | activation [8] 0.75% | activation [6] 0.129% | outcome [4] | activation [3] -0.0681%

CC[N+](CC)(CC(=O)Nc1c(C)cccc1C)Cc1ccccc1
inactive: Potency [5] | Potency [7] | activation [8] -6.37% | activation [3] 0.016%

O=C(O)CCCCC1CCSS1 (centres undefined)
inactive: Potency [5] | activation [8] -5.57% and 16.2% | activation [6] -0.268% and -2.59% | outcome [4] | outcome [9] | activation [3] 1.47% and -0.721%
active: Potency [7] 48.6 µM and 37.6 µM

CN(C/C=C/C#CC(C)(C)C)Cc1cccc2ccccc12
inactive: outcome [10]

O=C(c1ccccc1)C(O)c1ccccc1 (centres undefined)
inactive: Potency [5] | Potency [7] | activation [6] -2.35% and -0.255% | outcome [4] | activation [3] -1.25% and 2.53%

Reference: PubChem BioAssay (NCATS)
